Here are results for 99 molecules from PubChem BioAssay AID1578 (Sanford-Burnham Center for Chemical Genomics, 2009).

Among all 290,000 compounds or so, about 3,000 (1%) were called active. No stated cut-off is given here; in the data, active means inhibition mostly above about 36% (no sharp cut-off); inactive means mostly below about 34%. Only a selection was taken, and actives are over-represented in it overall.

A short description of the assay: inhibition of NOD1-driven NF-kB reporter – cell-based, luminescence, uHTS, primary screen (AID 1578).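 Further: HEK-293T reporter cells stimulated with the NOD1 agonist gamma-tri-DAP.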 The conditions noted are these: NOD1-driven NF-kB luciferase reporter cells, at 4 µM, active compounds read high. (In general: In a reporter assay the amount or activity of a reporter protein is the signal.)
Consider `Nc1ccccc1C#CCCCCO`, for which the inhibition – broadly, the drop in the measured response relative to a control, in per cent – is -18.4% (inactive).

Turning to `COc1cc(O)c(C(CCN2CCOCC2)c2ccc(N(C)C)cc2)c(OC)c1` (centres undefined), the inhibition was 4.8% (inactive).

Regarding `CCOC(=O)c1cc(C)n(CCc2ccccc2)c1C`, the inhibition was -18.3% (inactive).

With `O=C1N/C(=N/c2ccccn2)SC1Cc1ccccc1` (centres undefined), the inhibition is -21% (inactive).

Turning to `Cc1ccc2c3c(cccc13)-c1ccccc1C2=O`, the inhibition was -32.2% (inactive).

Consider `CS(=O)(=O)c1cnc(-c2ccccc2)nc1-c1ccccc1Cl`, for which the inhibition was 23.1% (inactive).

On to `CCOC(=O)Cc1csc(NC(=O)CN2CCN(CC)CC2)n1`, for which the inhibition was -2.4% (inactive).

On to `Cc1ccc(S(=O)(=O)Cc2ccc(C(=O)N3CCN(c4cccc(C)c4C)CC3)o2)cc1`, for which the inhibition was 27.1% (inactive).

Take `Cc1ccccc1C(=O)N1CCN(c2ccc(NC(=O)c3ccc4c(c3)OCO4)cc2)CC1`: the inhibition is 3% (inactive).

As to `COc1ccc(/C=C/c2c([N+](=O)[O-])c(=O)n(C)c(=O)n2C)cc1`, the inhibition is -2.9% (inactive).

`CC1CCCN(S(=O)(=O)c2ccc(NC(=O)Cn3nnc(-c4ccccc4F)n3)cc2)C1` (centres undefined): the inhibition was -31.2% (inactive).

`Cc1cc(C)c(C#N)c(SCC(=O)c2ccc(Cl)cc2Cl)n1`: the inhibition was 68.6% (active).

In the case of `CCOC(=O)c1ccc(Oc2cn[nH]c2-c2ccc(O)cc2O)cc1`, the inhibition is 5.5% (inactive).

Regarding `CCCCNC(=S)Nc1ccc(Cl)cc1`, the inhibition is 0.1% (inactive).

Regarding `COc1ccc(/C=C(/NC(=O)c2ccco2)C(=O)N2CCCC2=O)cc1`, the inhibition is -22.3% (inactive).

For `COc1cccc(C(=O)N2CCN(C(=O)C3CC3)CC2)c1`, the inhibition is -26.7% (inactive).

Take `CCOC(=O)CSc1nc2c(sc(=S)n2Cc2ccco2)c(=O)n1-c1ccccc1`: the inhibition was 16.8% (inactive).

`CC1(C)C2C(Cl)(Cl)C2(C)c2ccccc2N1C=O` (centres undefined): the inhibition is -3.3% (inactive).

As for `CCc1cc2c(=O)n(Cc3ccccc3)c(SC3CCOC3=O)nc2s1` (centres undefined), the inhibition was -29.3% (inactive).

In the case of `O=c1nc(SCc2cccc(C(F)(F)F)c2)nc2ccccn12`, the inhibition was -17.7% (inactive).

With `CCCCNc1c([N+](=O)[O-])c(=O)n(C)c2ccccc12`, the inhibition is -21.6% (inactive).

For the molecule `COc1ccc(CCn2ccc(O)c(Cc3ccc(Cl)cc3Cl)c2=O)cc1OC`, the inhibition is -2.8% (inactive).

`CN=C1SC(CC(=O)Nc2ccccc2F)C(=O)N1/N=C/c1ccc(O)c(OC)c1` (centres undefined): the inhibition is 47.1% (active).

Turning to `Cc1ccc(OCC(O)CN2C(=O)NC(C)(C)C2=O)c(C)c1` (centres undefined), the inhibition was -16.8% (inactive).

With `Cn1c(O)c(C=Nc2ccc(N3CCOCC3)cc2)c(=O)n(C)c1=S`, the inhibition is -14.6% (inactive).

Turning to `Cc1ccc(CN2CCNC(=O)C2CC(=O)NCCCn2cccn2)o1` (centres undefined), the inhibition was -26.6% (inactive).

In the case of `O=C(NNC(=O)C12CC3CC(CC(C3)C1)C2)c1ccccn1`, the inhibition is 102% (active).

In the case of `O=C(Nc1cc(S(=O)(=O)N2CCOCC2)ccc1N1CCOCC1)C1CCCO1` (centres undefined), the inhibition was -32.9% (inactive).

Take `O=C(N/N=C/c1ccc(OCC(=O)N2CCOCC2)cc1)c1ccccc1Cl`: the inhibition was -15.5% (inactive).

`C=CCC(O)(CCN1CCCCC1)c1ccccc1` (centres undefined): the inhibition is -19.4% (inactive).

Take `O=C(CSC(=S)N1CCCCC1)Nc1nc(-c2ccccc2)c(-c2ccccc2)o1`: the inhibition was 9.9% (inactive).

In the case of `COc1ccccc1OCCCC(=O)NC(C)c1ccccc1` (centres undefined), the inhibition is -14.4% (inactive).

On to `COc1ccccc1/C=C/CN1CC(C)OC(C)C1` (centres undefined), for which the inhibition was -19.9% (inactive).

Regarding `COc1ccc(S(=O)(=O)N(C)C)cc1NC(=O)COC(=O)CC1CCCC1`, the inhibition was 41.4% (active).

Regarding `CCc1cc(-c2nc(N)ncc2-c2ccc(Br)cc2)c(O)cc1OC`, the inhibition was -5.1% (inactive).

In the case of `Cc1cc(C)c(S(=O)(=O)N2CCOCC2)c(C)c1N(C)S(=O)(=O)c1ccccc1`, the inhibition was -19.6% (inactive).

Consider `N#C/C(=C(/O)COC(=O)CCCNC(=O)c1ccc(Cl)cc1)c1nc2ccccc2[nH]1`, for which the inhibition is 86.4% (active).

As to `CCC(=O)Nc1sc2c(c1C(N)=O)CCC2`, the inhibition is 0.4% (inactive).

As for `O=C1/C(=C/c2ccc([N+](=O)[O-])cc2)C=C(c2ccccc2)N1c1ccccc1`, the inhibition was -31.4% (inactive).

As to `O=C1CCCCC(=O)N(c2ccccc2)c2ccccc21`, the inhibition was 7.2% (inactive).

For `CCS(=O)(=O)n1nc(-c2ccccc2)nc1NCc1ccco1`, the inhibition was -33.3% (inactive).

Turning to `COc1cccc(CN2CCN(C3CCOCC3)CC2CCO)c1` (centres undefined), the inhibition was 2.6% (inactive).

On to `CN1CCN(Cc2nc3c(c(=O)n(C)c(=O)n3C)n2CCCc2ccccc2)CC1`, for which the inhibition is 16.4% (inactive).

Turning to `O=C(C[N+]1(CC#Cc2ccccc2)CCCCC1)c1ccc(Cl)cc1`, the inhibition was -15.6% (inactive).

As to `O=C(c1ccc(S(=O)(=O)Nc2ccccc2)cc1)N1CCCCCCC1`, the inhibition is -14.1% (inactive).

As to `COc1ccc(C(=O)N/C(=C\c2cn(S(=O)(=O)N(C)C)c3ccccc23)C(=O)N2CCOCC2)cc1`, the inhibition was -6.8% (inactive).

Turning to `Cc1ccccc1OCCCC(=O)Nc1nncs1`, the inhibition is 51.4% (active).

With `Oc1[nH]c2c(Cl)cc(Cl)cc2c1N=NC(=S)NCC1CCCO1` (centres undefined), the inhibition is 104% (active).

With `Oc1ccc(N=Nc2ccc3c(c2)OCO3)c2ccccc12`, the inhibition is 109% (active).

For the molecule `CC(=O)c1ccc(-n2cc(-c3ccc(C(C)(C)C)cc3)[n+]3c2SCCC3)cc1`, the inhibition is 5.2% (inactive).

In the case of `O=C(CSc1cn[nH]n1)Nc1ccccc1C(F)(F)F`, the inhibition is -20.2% (inactive).

`Nc1nc(SCC(=O)Nc2ncc(C(F)(F)F)cc2Cl)n[nH]1`: the inhibition was 65.2% (active).

As to `C#CCN1C(=O)C(O)(CC(=O)/C=C/C=C/c2ccccc2)c2ccccc21` (centres undefined), the inhibition is 57% (active).

As to `CC(C)CC(C(=O)N1CCc2ccccc2C1)N1C(=O)c2ccccc2C1=O` (centres undefined), the inhibition is 5.4% (inactive).

As to `O=C(NC1CCCC1)c1ncn[nH]1`, the inhibition is -17.9% (inactive).

In the case of `Cc1[nH]c2ccccc2c(=O)c1C(=O)/C=C/c1ccccc1`, the inhibition was 79.7% (active).

For `Cc1cccc(C)c1NC(=O)CCCN1C(=O)C(c2ccccc2)Oc2cccnc21` (centres undefined), the inhibition is -12.2% (inactive).

Regarding `Clc1ccc(N/N=C/c2ccncc2)cc1Cl`, the inhibition was -40.8% (inactive).

Regarding `COc1ccccc1/C=C(/C(=O)OCC(N)=O)c1ccccc1`, the inhibition is 0.8% (inactive).

Turning to `COCCNC(=O)COc1ccc(Oc2ccccc2)cc1`, the inhibition was -26.6% (inactive).

`Cc1ccc(NC(=O)CN(C)C(=O)Cc2c(Cl)cccc2Cl)cc1`: the inhibition is -9.1% (inactive).

As for `C#CCOC(=O)CCCNc1ccc([N+](=O)[O-])cc1[N+](=O)[O-]`, the inhibition is -22.8% (inactive).

Regarding `CCc1ccccc1NCC(=O)Nc1ccc(Cl)c(C(F)(F)F)c1`, the inhibition was -18.7% (inactive).

As for `COc1c(Cl)cc(Cl)cc1C(=O)Nc1ccc(NC(C)=O)cc1`, the inhibition was -17.9% (inactive).

In the case of `Cc1cccc(NC(=O)c2ccc(C(=O)Nc3cccc(C)c3)nc2)c1`, the inhibition was 62.8% (active).

Consider `CCCCOCCCNC1=NCCCCC1`, for which the inhibition was -5.9% (inactive).

With `O=C(NCc1ccccc1)c1ccco1`, the inhibition is -12.3% (inactive).

For `Cc1cc(C)nc(N(C#N)S(=O)(=O)c2ccccc2)n1`, the inhibition was 9.1% (inactive).

As for `Clc1ncccc1-c1nnn(-c2ccccc2Br)n1`, the inhibition is -23.5% (inactive).

For the molecule `CS(=O)(=O)c1ccc(C(=O)NCCN2C(=O)S/C(=C\c3cccnc3)C2=O)cc1[N+](=O)[O-]`, the inhibition is 93.4% (active).

Take `COc1ccc(-c2ccc(SC)nn2)cc1`: the inhibition was -8.7% (inactive).

`Cc1ccc2[nH]c3c(c2c1)CCNC3=O`: the inhibition is -41.5% (inactive).

Take `CCCCOc1ccc(-c2ncc(C(=O)O)c(C)n2)cc1`: the inhibition was -62% (inactive).

As to `CCOc1ccc2c(c1)C(C)=CC(C)(C)N2S(=O)(=O)c1ccc(NC(C)=O)cc1`, the inhibition was 74.1% (active).

For `CCOC(=O)N1CCN(S(=O)(=O)/C=C/c2ccccc2)CC1`, the inhibition is 9.2% (inactive).

On to `O=C(Nc1cccnc1)c1ccc(COc2ccccc2Br)cc1`, for which the inhibition is -8.4% (inactive).

`CC(C)(C)c1ccc(NC(=O)N2CCCN(c3ccc([N+](=O)[O-])cn3)CC2)cc1`: the inhibition is 0.9% (inactive).

In the case of `NC(=O)c1ccc(C(=O)N/N=C/c2cccc(Oc3ccccc3)c2)cc1`, the inhibition is -28.7% (inactive).

Turning to `COCCCNCCCCOc1cccc(Br)c1`, the inhibition was -2.3% (inactive).

For the molecule `CSc1ccc(C(=O)C2CCCN(S(=O)(=O)c3c(C)noc3C)C2)cc1` (centres undefined), the inhibition is -19.9% (inactive).

On to `COc1ccc(C(=O)NCCOC(C)C)cc1OC1CCN(C(C)=O)CC1`, for which the inhibition is -13.7% (inactive).

On to `COc1ccccc1NC(=O)C(=O)N/N=C/c1ccc([N+](=O)[O-])s1`, for which the inhibition is 74.8% (active).

In the case of `c1csc(-c2ccc(N3CCOCC3)nn2)c1`, the inhibition was -11.8% (inactive).

For the molecule `COc1ccc(-c2cc(-c3ccccc3)nc(Cl)n2)cc1OC`, the inhibition was 12% (inactive).

For the molecule `O=C(NC(c1cccnc1)C(F)(F)F)c1cc(COc2ccc3c(c2)CCCC3)on1` (centres undefined), the inhibition is 1.4% (inactive).

With `CCC(C)C(NC(=O)C(CC(C)C)NC(=O)C(CO)NC(=O)C1CCC(=O)N1)C(=O)OC` (centres undefined), the inhibition is -36% (inactive).

Consider `COCCN1C(=O)c2ccccc2C(C(=O)N2CCN(c3ccccn3)CC2)C1c1ccc(F)cc1` (centres undefined), for which the inhibition was 13.2% (inactive).

Consider `COc1ccccc1NC(=O)CCc1nnc2ccc(N3CCN(C)CC3)nn12`, for which the inhibition was -20.3% (inactive).

As for `COc1ccc(-c2oc(NC(=O)c3ccc(C)cc3)c(C#N)c2-c2ccc(OC)cc2)cc1`, the inhibition was -18.9% (inactive).

For the molecule `O=c1[nH]c(/C(Cl)=C/c2c(F)cccc2Cl)nc2cc(Cl)ccc12`, the inhibition is 25.9% (inactive).

On to `O=C(Nc1ccc(Cl)cc1)Nc1cccc(C(=O)O)c1`, for which the inhibition was 67.9% (active).

Consider `O=C(c1cccnc1)N1CCc2ccccc2C1`, for which the inhibition was -0.9% (inactive).

Regarding `COc1ccc(-c2csc(/C(C#N)=C\c3ccc(O)c([N+](=O)[O-])c3)n2)cc1OC`, the inhibition is 78.3% (active).

For `COc1cc2c(cc1OC)CN(C(=O)CSc1nc(C)cc(C)c1C#N)CC2`, the inhibition is 54.2% (active).

As to `O=C1OCCC1Sc1nnc(-c2ccc(Br)cc2)o1` (centres undefined), the inhibition was -16% (inactive).

As to `C=CCN1C(=O)C(CC(=O)O)SC1=Nc1ccc(C)cc1` (centres undefined), the inhibition was -23.8% (inactive).

`Clc1cccc(Nc2ncnc3ccc(Br)cc23)c1`: the inhibition is 11.7% (inactive).

As to `CC(=O)Nc1cccc(NC(=O)c2ccc([N+](=O)[O-])cc2Cl)c1`, the inhibition was -5.3% (inactive).

`COc1ccc(CCNC(=O)CNC(=O)c2nn(-c3ccc(OC)c(OC)c3)c(=O)c3ccccc23)cc1OC`: the inhibition is -4.9% (inactive).
